Rows were chosen to be rich in hits. Some 1.3% of all compounds tested hit in one or more screens of this group.
ZTA counter: blocks Epstein-Barr virus ZTA, an EBNA-1 counter-screen; P03206; ZTA-DNA binding, fluorescence polarization; inhibition, % at 11 µM; 0.15% of 320,000 active; AID 2234; in the data active = inhibition above about 33%
EBNA-1 inh: blocks EBNA-1 binding to DNA. EBNA-1 DNA binding, fluorescence polarization. inhibition, % at 14.8 µM. 0.34% of 300,000 active. AID 1950; in the data active = inhibition above about 28%
LYPLA2 inh: counter-screen for PME1 inhibitors: inhibitors of human LYPLA2; recombinant LYPLA2, FP-Rh probe fluorescence polarization; inhibition, % at 5.9 µM; 0.38% of 320,000 active; AID 2177;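 active = inhibition above the screen-wide mean plus 3 SD, limit set per campaign, cut at about 26% in these data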
PREPL inhibitor: inhibits the human prolyl oligopeptidase-like enzyme; Q4J6C6; recombinant PREPL, fluorescence polarization activity-based probe; inhibition, % at 5.96 µM; 0.68% of 320,000 active; AID 2751
Target sequence (Q4J6C6 whole entry, looked up): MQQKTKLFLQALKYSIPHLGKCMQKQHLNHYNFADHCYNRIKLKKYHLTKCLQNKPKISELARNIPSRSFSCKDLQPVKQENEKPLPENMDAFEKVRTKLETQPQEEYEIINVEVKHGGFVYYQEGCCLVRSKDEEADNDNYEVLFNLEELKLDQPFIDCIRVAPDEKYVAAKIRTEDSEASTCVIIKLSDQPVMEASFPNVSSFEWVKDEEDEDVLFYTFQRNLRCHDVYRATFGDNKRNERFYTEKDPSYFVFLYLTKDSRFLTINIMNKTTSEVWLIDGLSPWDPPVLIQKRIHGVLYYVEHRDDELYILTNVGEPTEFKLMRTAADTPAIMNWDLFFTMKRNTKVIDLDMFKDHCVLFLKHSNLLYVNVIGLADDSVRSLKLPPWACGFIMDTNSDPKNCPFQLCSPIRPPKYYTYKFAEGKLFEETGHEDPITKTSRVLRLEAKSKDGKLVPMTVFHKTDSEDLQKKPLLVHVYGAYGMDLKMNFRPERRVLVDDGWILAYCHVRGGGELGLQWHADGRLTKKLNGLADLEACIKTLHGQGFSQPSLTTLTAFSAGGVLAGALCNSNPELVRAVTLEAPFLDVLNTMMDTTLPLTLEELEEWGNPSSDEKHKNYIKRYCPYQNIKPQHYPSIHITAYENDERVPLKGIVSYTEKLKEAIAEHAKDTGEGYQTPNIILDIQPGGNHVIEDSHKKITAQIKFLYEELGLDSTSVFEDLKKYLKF
LYPLA1 counter: blocks human lysophospholipase 1, a PME1 counter-screen | inhibition, % at 5.9 µM | 0.16% of 320,000 active | AID 2174 | recombinant LYPLA1, FP-Rh probe fluorescence polarization;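 active = inhibition above the mean of all tested compounds plus 3 SD, set per campaign, cut at about 14% in these data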;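 note: inhibitors block serine hydrolase probe labeling of LYPLA1 so polarization falls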
LYPLA1 conf: LYPLA1 (human) inhibition, confirmation counter-screen | shares compounds with LYPLA1 counter | inhibition, % at 5.9 µM | 69% of 480 active | recombinant LYPLA1, FP-Rh probe fluorescence polarization;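 active = mean inhibition across replicates above the hit cutoff set in the primary screen, cut at about 15% in these data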;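 note: loss of FP-Rh probe labeling of LYPLA1 seen as lower polarization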
LYPLA2 conf: counter-screen for PME1 inhibitors: confirmation of human LYPLA2 inhibitors; recombinant LYPLA2, FP-Rh probe fluorescence polarization; 72% of 1,100 active; shares compounds with LYPLA2 inh; inhibition, % at 5.9 µM;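 active = mean inhibition across replicates above the hit cutoff set in the primary screen, cut at about 26% in these data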;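 note: blocked labeling of the enzyme by serine hydrolase FP-Rh probe lowers polarization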
ZTA inh confirm: confirmation of Epstein-Barr virus ZTA DNA binding inhibitors. AID 2361. Zta-ZRE DNA binding, fluorescence polarization. shares compounds with ZTA counter. inhibition, % at 11.1 µM. 30% of 320 active;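 active = mean inhibition across triplicate runs above the hit threshold derived for the original primary screen, cut at about 33% in these data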
EBNA1 counter: blocks EBNA-1 DNA binding in ZTA counter-screen; shares compounds with ZTA counter; fluorescence polarization; 320 tested, under 10 active; inhibition, % at 14.8 µM; call rule not given here
PREPL confirm: human PREPL inhibition, confirmation; shares compounds with PREPL inhibitor; recombinant PREPL, fluorescence polarization activity probe; inhibition, % at 5.96 µM; 67% of 2,000 active; AID 2803
Each line names hits and unclear results; the compound was inactive in the other large screens (follow-up assays come after a bar, where shown). Cut-off read from the data, not from the text of the source, unless noted: active = inhibition above about 43%; inactive = the rest.

Cn1c(=O)cc2c3c(c(N4CCCCC4)ccc31)C(=O)c1ccccc1-2	LYPLA2 inh 38.0, PREPL inhibitor 54.9, LYPLA1 counter 27.7 | LYPLA1 conf 19.6 | LYPLA2 conf 27.7 | PREPL confirm 57.4
O=C(O)c1ccccc1-c1ccccc1C(=O)Nc1ccc(F)cc1	none
C/C(CC(=O)Nc1ccccc1C#N)=N\NC(=O)c1ccncc1	none
Cc1nn(CCOc2cccc(Cl)c2)c(C)c1[N+](=O)[O-]	none
Cc1ccc(-c2ccccc2NC(=O)CS(=O)CC(=O)Nc2ccc(C)c(Cl)c2)o1 (stereo not drawn)	LYPLA2 inh 58.9, PREPL inhibitor 60.1, LYPLA1 counter 46.0 | LYPLA1 conf inactive | LYPLA2 conf inactive | PREPL confirm inactive
Nc1ccc(N2CCOCC2)c2nonc12	ZTA counter 54.9, LYPLA2 inh 70.0, LYPLA1 counter 69.7 | LYPLA1 conf inactive | ZTA inh confirm inactive | EBNA1 counter inactive
O=C(CN1CCN(c2ccccn2)CC1)Nc1cc(C(F)(F)F)ccc1Cl	PREPL inhibitor 46.9, LYPLA1 counter 53.9 | LYPLA1 conf 54.9 | PREPL confirm inactive
O=C(C1=C[C@H](c2ccc3c(c2)OCO3)C[C@H](OCc2ccc(CO)cc2)O1)N1CCCCCCC1	none
O=S(=O)(c1ccc(-c2csc(Nc3ccc(F)cc3)n2)cc1)N1CCCC1	none
C=CCn1c(NC(=O)c2ccccc2Cl)c(C#N)c2nc3ccccc3nc21	LYPLA2 inh 49.6, LYPLA1 counter 38.7 | LYPLA1 conf inactive | LYPLA2 conf 85.7
COc1ccc(OCCCC(=O)NNC(=O)c2ccncc2)cc1	none
CCOc1ccc(NC(=S)Nc2ccc3nsnc3c2)cc1	ZTA counter 66.9, LYPLA2 inh 89.8, PREPL inhibitor 43.8, LYPLA1 counter 66.2 | LYPLA1 conf inactive | LYPLA2 conf 34.0 | ZTA inh confirm inactive | EBNA1 counter inactive | PREPL confirm inactive
CCOc1ccc2nc3cc(NCc4ccc(OC)cc4)ccc3c(N)c2c1	ZTA counter 101.0, LYPLA2 inh 36.6, PREPL inhibitor 102.4, LYPLA1 counter 19.4 | LYPLA1 conf inactive | LYPLA2 conf inactive | PREPL confirm 78.7
COc1ccccc1CNC(=O)CN1C(=O)NC2(CCCCCCC2)C1=O	none (no result: ZTA counter, EBNA-1 inh, LYPLA2 inh, LYPLA1 counter)
O=C(N/N=C/c1cc(Cl)c(O)c(Cl)c1)c1cc2c(ccc3ccccc32)o1	PREPL inhibitor 59.0, LYPLA1 counter 24.1 | LYPLA1 conf inactive | PREPL confirm 68.5
Cc1cc(C)c(NC(=O)Cn2nnc(C(=O)Nc3ccc(F)cc3F)c2N)c(C)c1	none
CCNc1ccc2noc3c2c1C(=O)c1ccccc1-3	ZTA counter 63.1, LYPLA2 inh 117.5, PREPL inhibitor 107.1, LYPLA1 counter 107.7 | LYPLA1 conf 108.5 | LYPLA2 conf 111.9 | ZTA inh confirm inactive | EBNA1 counter inactive
CC(C)(C)C(=O)N1CCN(c2ccnc3cc(Cl)ccc23)CC1	none
COC(=O)c1cn(C(=O)c2cccc(Br)c2)c2ccccc12	none
COc1ccc(C(CNC(=O)COc2cc(C)ccc2Cl)N2CCCCC2)cc1 (stereo not drawn)	none
CCC[C@@H](CN1CCC[C@H]1CN1C(N)=NC[C@@H]1Cc1ccccc1)N1C[C@@H](Cc2ccccc2)N(CCCC2CCCC2)C1=N	none (no result: ZTA counter, EBNA-1 inh, LYPLA2 inh, LYPLA1 counter)
COc1ccc(-n2nc(C(=O)NCC(=O)N3CCN(c4cccc(Cl)c4)CC3)c3ccccc3c2=O)c(OC)c1	LYPLA2 inh 82.8, LYPLA1 counter 49.3 | LYPLA1 conf 49.0 | LYPLA2 conf 68.5
Cc1nnc(N/N=C/c2cccc(C(F)(F)F)c2)n1N	none
COc1cccc2c1C(=O)c1c(O)c3c(c(O)c1C2=O)C[C@](O)(C(C)=O)C[C@H]3O[C@@H]1C[C@@H](N)[C@@H](O)[C@@H](C)O1	ZTA counter 43.6, LYPLA2 inh 49.7, LYPLA1 counter 63.7 | LYPLA1 conf 64.2 | LYPLA2 conf 40.7 | ZTA inh confirm 74.6 | EBNA1 counter inactive
CC(=O)Nc1cccc(C(=O)N2CCC(n3nccc3NC(=O)CC(C)C)CC2)c1	none
CCOC(=O)C1CCCN(C(=O)c2ccc(CNS(=O)(=O)c3ccc(C)cc3)cc2)C1 (stereo not drawn)	none
CC(=O)Oc1ccc2c(c1)Oc1cc(OC(C)=O)ccc1C21OC(=O)c2ccccc21	LYPLA2 inh 119.1, PREPL inhibitor 95.2, LYPLA1 counter 105.8 | LYPLA1 conf 98.0 | LYPLA2 conf 120.9 | PREPL confirm 112.2
CCCN(CCC)CCCNC(=O)c1cn(-c2ccc(OC)cc2)c(=O)c2ccccc12	none
COc1ccc(OC)c(-c2c3cc(O)c(=O)cc-3oc3cc(O)c(O)cc23)c1	LYPLA2 inh 76.7, PREPL inhibitor 78.5, LYPLA1 counter 84.6 | LYPLA1 conf inactive | LYPLA2 conf inactive | PREPL confirm 76.7
COc1ccc(NC(=S)Nc2ccc3nsnc3c2)cc1	ZTA counter 38.1, LYPLA2 inh 86.2, LYPLA1 counter 60.9 | LYPLA1 conf inactive | LYPLA2 conf inactive | ZTA inh confirm inactive | EBNA1 counter inactive
Cc1cc(C(=O)COc2cccc3cccnc23)c(C)n1C	LYPLA2 inh 29.1, PREPL inhibitor 64.7, LYPLA1 counter 21.4 | LYPLA1 conf inactive | LYPLA2 conf inactive | PREPL confirm inactive
COc1cc(N=Nc2cccc(S(N)(=O)=O)c2)c2ccccc2c1N	PREPL inhibitor 61.3, LYPLA1 counter 14.2 | LYPLA1 conf inactive | PREPL confirm 59.0
CCn1c(CSc2nnc(-c3ccncc3)n2CCOC)nc2cc(C(=O)O)ccc21	ZTA counter 36.8, LYPLA2 inh 39.3, LYPLA1 counter 31.3 | LYPLA1 conf 33.8 | LYPLA2 conf 33.7 | ZTA inh confirm inactive | EBNA1 counter inactive
CCn1c(CSc2n[nH]c(N)n2)nc2cc(C(=O)O)ccc21	ZTA counter 34.1, LYPLA2 inh 38.4, LYPLA1 counter 39.3 | LYPLA1 conf 34.6 | LYPLA2 conf 34.6 | ZTA inh confirm 39.2 | EBNA1 counter inactive
O=C(N/N=C/c1cccnc1)c1cc2c(ccc3ccccc32)o1	none
CC(C)N(C(=O)Nc1ccc2nsnc2c1)C(C)C	ZTA counter 73.5, LYPLA2 inh 73.1, LYPLA1 counter 71.4 | LYPLA1 conf inactive | LYPLA2 conf 30.9 | ZTA inh confirm inactive | EBNA1 counter inactive
Cn1nc(-c2ccc(Cl)cc2)nc2c(=O)n(C)c(=O)nc1-2	ZTA counter 48.9, LYPLA2 inh 90.2, PREPL inhibitor 44.1, LYPLA1 counter 85.2 | LYPLA1 conf 84.8 | LYPLA2 conf 89.0 | ZTA inh confirm 82.1 | EBNA1 counter inactive | PREPL confirm 60.4

Compound activity (PubChem BioAssay)
